# High-throughput results: PubChem BioAssay, National Center for Advancing Translational Sciences (NCATS)
# Compounds with a hit are over-represented: about 2.4% of the library has one in this group of screens.
# Cruzain Triton – cruzain (T. cruzi) inhibition with detergent | P25779 | purified cruzain, Z-FR-AMC fluorescence, 0.01% Triton | Potency, µM, usual class: inhibitors | hit rate 0.43% among 200,000; further: nearly all actives have a fitted effect of over 40% in size
# Target sequence (P25779 123-467 limits assumed): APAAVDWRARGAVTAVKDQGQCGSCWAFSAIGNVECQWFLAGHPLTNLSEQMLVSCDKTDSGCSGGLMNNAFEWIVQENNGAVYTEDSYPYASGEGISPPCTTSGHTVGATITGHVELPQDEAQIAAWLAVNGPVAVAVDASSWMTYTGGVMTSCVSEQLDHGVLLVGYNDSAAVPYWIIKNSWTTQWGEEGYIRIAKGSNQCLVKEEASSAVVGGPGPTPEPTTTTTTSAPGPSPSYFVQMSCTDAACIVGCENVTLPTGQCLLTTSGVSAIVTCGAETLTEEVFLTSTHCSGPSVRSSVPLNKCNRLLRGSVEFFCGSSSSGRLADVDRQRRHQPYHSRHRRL
#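 15 min RT preincubation of 1.5 nM cruzain with compound, then 2 uM Z-FR-AMC added; kinetic AMC fluorescence, 60 s delta. Triton X-100 0.01%, pH 5.5.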
# Cruzain noTriton – cruzain (T. cruzi) inhibition without detergent. P25779. purified cruzain, Z-FR-AMC fluorescence, no detergent. Potency, µM, usual class: inhibitors. hit rate 2.3% among 200,000; further: nearly all actives have a fitted effect of over 40% in size
#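 Detergent-free condition (0.00005% Triton X-100) in acetate buffer pH 5.5 with DTT. 1.5 nM enzyme and compound were pre-mixed 15 min, then 2 uM Z-FR-AMC substrate added; reaction progress from fluorescence change between first and third reads (60 s).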
# A number is an active result; i = inactive; ? = inconclusive; ! = not active in a repeat. The call rests on the fitted dose curve; in most records, active means well fitted curve in the direction sought with a large enough effect; inconclusive means small, poorly fitted or top-dose-only effect, or another doubt; inactive means no such curve, though single readings can be large; an effect the other way counts as inactive or inconclusive.
SMILES,Cruzain Triton,Cruzain noTriton
Cc1cccc(NC(=O)Nc2cccs2)c1C,i,i
Cc1cnc(NC(=O)CSc2nc3ccccc3s2)s1,i,i
Cc1cccc(N2CCN(C(=O)c3ccc(Cl)c(S(=O)(=O)N4CCc5ccccc5C4)c3)CC2)c1C,i,10µM
Cc1cc(C=C(C#N)C#N)c(C)n1-c1ccccc1,i,i
Cc1cc(C)cc(C(=O)NCCc2sc(-c3ccc(F)cc3)nc2C)c1,i,i
COc1ccc2c(c1)c(=O)c(S(=O)(=O)c1ccc(C)cc1)cn2Cc1ccccc1C,i,i
O=C(CSc1nnnn1-c1ccc2c(c1)OCCO2)c1cccc2c1OCCO2,i,25µM
CCOC(=O)c1c(-c2ccccc2Cl)csc1NC(=O)c1cc(S(=O)(=O)N2CCOCC2)ccc1C,i,25µM
Cc1ccc(S(=O)(=O)NC(=O)Nc2ccccc2F)cc1,i,i
O=C(Nc1ccc(Cl)cc1F)c1ccc(COc2c(F)c(F)c(F)c(F)c2F)o1,20µM,?
COc1cc(OC)c2c(-c3cccc(-c4ccc(OC(F)(F)F)cc4)c3)cc(=O)oc2c1,i,?
COc1ccccc1OCCn1c(NC(=O)c2ccc(Cl)cc2)nc2ccccc21,i,i
Cc1ccc2c(c1)C(=O)C(=O)N2Cc1ccc(OCCC(C)C)cc1,i,i
CCOc1ccc(CCNC(=O)c2cc3c(-c4ccccc4F)nn(C)c3s2)cc1OCC,i,?
COc1ccc(Cl)cc1NC(=O)CSc1c2c(nc3ccccc13)CCC2,i,i
COc1ccc(NC(=O)Nc2cccc(OCc3cc(=O)n4cccc(C)c4n3)c2)c(OC)c1,i,?
O=C(Cc1ccccc1)Nc1nnc(-c2cccc([N+](=O)[O-])c2)s1,i,16µM
CC1Cc2ccccc2N1c1ncnc2c1nnn2Cc1ccccc1Cl (configuration not stated),i,25µM
FC(F)(F)c1cccc(Cl)c1,i,i
CC(=O)c1cccc(NS(=O)(=O)c2ccc(N/C=C\C(=O)c3ccc(C)cc3)cc2)c1,i,i
O=C(/C=C/c1ccc(N2CCCCC2)c([N+](=O)[O-])c1)c1ccc(S(=O)(=O)N2CCCC2)cc1,i,32µM
Cc1ccc(C)c2c(SC(C)C(=O)NCc3ccco3)nc(-c3ccccc3)nc12 (configuration not stated),i,3.98µM
Cc1cccn2c(=O)c3cc(C(=O)NCc4ccco4)c(=N)n(CCOCCO)c3nc12,i,i
Cc1sc(NC(=O)c2cc(-c3ccc(Cl)cc3)nc3ccccc23)c(C(N)=O)c1C,i,13µM
COC(=O)c1ccccc1NC(=O)CCCn1c(C)c2cnn(-c3ccccc3)c(=O)c2c1C,i,i
SMILES,Cruzain Triton,Cruzain noTriton
CCS(=O)(=O)N1CCc2cc(C(=O)Nc3cccc(C(C)=O)c3)ccc21,i,i
Cc1cc(=O)n(CC(=O)N2CCN(c3ccc(F)cc3)CC2)c2c1c(C)nn2C,i,?
O=C(Nc1cccc(C(F)(F)F)c1)c1ccc2nc(-c3ccco3)c(-c3ccco3)nc2c1,14µM,?
CC(C)(C)C(=O)NCCc1nc2ccccc2n1CCCCOc1ccccc1,i,i
Cc1ccc2nc(-c3ccc(N)cc3)sc2c1S(=O)(=O)O,35.5µM,20µM
OC[C@@H]1[C@@H](c2ccccc2)C(c2cccc(Cl)c2)=NN1c1ccccc1,i,25µM
Cc1onc(-c2ccccc2)c1C(=O)NC(=S)Nc1sc2c(c1C#N)CCC(C)C2 (configuration not stated),i,7.94µM
O=C(CSc1nnc(-c2ccc(F)cc2)c2ccccc12)Nc1ccccc1Cl,i,16µM
Cc1ccc(NC(=O)C(=O)NCC(c2cccnc2)N2CCc3ccccc32)cc1Cl (configuration not stated),i,i
O=C(NCCc1ccccc1)c1ccc(CSc2nc3ccncc3n2Cc2cccc(F)c2)cc1,i,i
CC(C)C1=Nc2cccc3cccc(c23)N1,i,i
O=C(CN1C(=O)S/C(=C\c2ccc(Cl)cc2)C1=O)NNC(=O)c1ccccc1O,i,20µM
COc1ccc(N(CC(=O)NCc2ccccc2Cl)S(=O)(=O)c2c(C)[nH]c(=O)[nH]c2=O)cc1,i,i
Cc1c(Cl)cccc1NC(=O)C(C)N(c1ccccc1)S(C)(=O)=O (configuration not stated),i,i
Cc1ccc2c(c1)c(=O)c1c3n2CCN(C(=O)CCl)C3CC1 (configuration not stated),16µM,i
Cc1onc(-c2ccccc2Cl)c1C(=O)Nc1ccc2c(c1)OCO2,i,i
COc1cc(CN(C(=O)COc2ccccc2Cl)c2ccccn2)cc(OC)c1OC,i,?
Cc1ccc(Cl)cc1N1CCN(C(=O)c2ccc(NC(=O)c3nsc4ccccc34)cc2)CC1,i,7.9µM
COc1ccc(OC)c(NC(=O)C(=O)N/N=C/c2ccccc2[N+](=O)[O-])c1,i,i
CN(C1CCCCC1)S(=O)(=O)c1ccc2c(c1)c(=O)c(C(=O)N1CCN(c3ccc(F)cc3)CC1)cn2C,i,i
Cc1ccc2nc(C3CCN(C(=O)NCc4ccccc4)CC3)[nH]c2c1,i,i
Cn1c(N)c(C(=O)COC(=O)c2cc(-c3ccccc3)nc3ccccc23)c(=O)n(C)c1=O,i,?
COc1ccc(CCNc2nc(-c3sc(C)nc3C)cs2)cc1OC,i,?
COc1ccc(CCNC(=O)c2cc3c(=O)n4cccc(C)c4nc3n(Cc3ccncc3)c2=N)cc1,i,i
